V-ATPase pH = regulators of yeast V-ATPase proton pumping, primary screen, pHLuorin cytosolic pH fluorescence; S. cerevisiae; hit rate 0.37% among 350,000; AID 504577, 2011; response, % at 10 µM; in the data active = response mostly above about 7.3%, no sharp cut-off; inactive = mostly below about 5.4%; also: actives read high
NALP1 inh = NALP1 inflammasome inhibitors in reconstituted yeast, colorimetric, S. cerevisiae, triplicate retest; S. cerevisiae NALP1/ASC/caspase-1 growth, X-gal OD620, 72 h; inhibition, % at 10 µM; hit rate 0.61% among 280,000; AID 2071, 2009; in the data active = inhibition mostly above about 24%, no sharp cut-off; inactive = mostly below about 32%
TIM10 inh = growth inhibitors of isogenic TIM10 control yeast, primary screen, counter-screen for tim10-1 yeast inhibitor project, luminescence, uHTS. S. cerevisiae TIM10 strain growth, BacTiter-Glo luminescence, 24 h. inhibition, % at 10 µM. hit rate 1.4% among 330,000. AID 463195, 2010;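 active = inhibition of 40% or more at the single tested concentration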;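 also: wild-type TIM10 isogenic control strain grown at permissive 25 °C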
tim10-1 inh = growth inhibitors of tim10-1 mutant yeast, primary screen, luminescence, uHTS | S. cerevisiae tim10-1 ts strain growth, BacTiter-Glo, 24 h | inhibition, % at 20 µM | AID 463190, 2010 | hit rate 2.2% among 330,000;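 active = inhibition of at least 40%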;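 also: mutant grown at 25 °C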
tim23-1 inh = growth inhibitors of tim23-1 mutant yeast, primary screen, luminescence, uHTS | S. cerevisiae tim23-1 growth, BacTiter-Glo luminescence, 24 h | inhibition, % at 20 µM | hit rate 1.3% among 330,000 | AID 463212, 2010;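 active = growth inhibition of the mutant yeast at or above 50%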;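 also: temperature-sensitive mutant grown at 25 °C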
NALP3 yeast inh = NALP3 inflammasome inhibitors in reconstituted yeast, primary screen, luminescence, uHTS; hit rate 0.39% among 330,000; Yeast reconstituted NLRP3/ASC/caspase-1, beta-gal luminescence, 24 h; inhibition, % at 10 µM;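 active = inhibition of 50% or more; inactive = inhibition below 50%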
Hits are given with their value; 0 = inactive; - = no result shown. Hits are enriched below; roughly 4.2% of the tested compounds scored in any of these assays.

SMILES | V-ATPase pH | NALP1 inh | TIM10 inh | tim10-1 inh | tim23-1 inh | NALP3 yeast inh
COC(=O)c1ccc([N+](=O)[O-])cc1N1C(=O)C2C3CCC(C3)C2C1=O (configuration not stated) | 0 | 0 | 0 | 0 | 0 | 0
CN(C)S(=O)(=O)c1ccc(C(=O)OCC(=O)N2CC3(C)CC2CC(C)(C)C3)cc1 (configuration not stated) | 0 | - | 0 | 0 | 0 | 0
CN(C)CCCNS(=O)(=O)c1ccc(Cl)s1 | 0 | 30 | 0 | 0 | 0 | 0
COc1ccccc1NC(=O)Nc1nc(CC(=O)N2CCN(c3ccccc3F)CC2)cs1 | 0 | - | 0 | 0 | 0 | 0
COc1ccc(N2CC(C(=O)OCC(=O)c3ccc(C)cc3)CC2=O)cc1 (configuration not stated) | 0 | 26.8 | 0 | 0 | 0 | 0
COc1ccc(N2CCN(C(=O)COC(=O)CCS(=O)(=O)c3ccc(C)cc3)CC2)cc1 | 15.0 | - | 0 | 0 | 0 | 0
Cc1ccccc1-c1nn(-c2ccc(F)cc2F)cc1CNCCCO | 0 | 20 | 0 | 0 | 0 | 0
O=c1c2ccccc2sn1-c1cc(S(=O)(=O)N2CCOCC2)ccc1N1CCOCC1 | 0 | 30 | 0 | 0 | 0 | 0
CCOc1ccc(NC(=O)C2CCN(S(=O)(=O)c3cccs3)CC2)cc1 | 0 | 39 | 0 | 0 | 0 | 0
CSc1ccc(S(=O)(=O)NCC(=O)OCC(=O)N2CCC(C)CC2)cc1[N+](=O)[O-] | 0 | - | 0 | 0 | 0 | 0
COc1cccc(CNC(=O)CCNS(=O)(=O)c2ccc(C)cc2)c1 | 0 | - | 0 | 0 | 0 | 0
CCCCNc1nc(-c2ccccc2)c(C(=O)OCC)cc1C#N | 0 | 44.4 | 0 | 0 | 0 | 0
CCCCCCCSc1ncnc2[nH]ncc12 | 0 | - | - | - | - | -
O=C(O)C1CCCC2CN3CCc4c([nH]c5ccccc45)C3C(O)C21 (configuration not stated) | 0 | 0 | 0 | 0 | 0 | 0
CCCCCCSc1ccc([C@@H]2[C@@H]3C(=O)N(C)C(=O)[C@@H]3[C@]3(C(=O)OC)CCCCN23)cc1 | 0 | - | 0 | 0 | 0 | 0
CC[C@]1(C(=O)OC)[C@H]2C(=O)N(C)C(=O)[C@H]2[C@H]2CN=C(SCC3CC3)N21 | 0 | - | 0 | 0 | 0 | -
O=C(COC(=O)C1CCN(c2ccc(C(F)(F)F)cn2)CC1)NCc1ccccc1 | 0 | - | 0 | 0 | 0 | 0
CCOC(=O)C(NS(=O)(=O)c1ccccc1)(C(F)(F)F)P(=O)(OCC(C)C)OCC(C)C (configuration not stated) | 0 | 34 | 0 | 0 | 0 | 0
COc1nc(C)cc(C)c1S(=O)(=O)c1ccccc1C | 0 | 0 | 0 | 0 | 0 | 0
CC(=O)n1cc(CO)c2ccccc21 | 0 | 0 | 0 | 0 | 0 | 0
Cc1ccc(S(=O)(=O)N(C)C)cc1NC(=O)CCc1ccccc1 | 0 | 0 | 0 | 0 | 0 | 0
CCOCCCNC(=O)C1CC(=O)N(CCc2ccc(C)cc2)C1 (configuration not stated) | 0 | 37.5 | 0 | 0 | 0 | 0
O=C(Cc1ccccc1)Nc1ccc2oc(=O)ccc2c1 | 0 | 35.9 | 0 | 0 | 0 | 0
O=C(Nc1nnc(C2=COCCO2)o1)c1ccc(Cc2ccccc2)cc1 | 0 | 0 | 0 | 0 | 0 | 0
CCOC(=O)[C@H]1[C@H]2COc3ccc(Cl)cc3[C@@H]2N2C(=O)c3cc(F)ccc3NC(=O)[C@@]12C | 0 | - | 0 | 0 | 0 | 0
SMILES | V-ATPase pH | NALP1 inh | TIM10 inh | tim10-1 inh | tim23-1 inh | NALP3 yeast inh
COc1n[nH]c(C(=O)Nc2nc3ccccc3s2)c1[N+](=O)[O-] | 0 | 0 | 0 | 0 | 0 | 0
COc1cc(C(=O)Nc2cc3c(cc2N2CCCCC2)n(C)c(=O)n3C)cc(OC)c1OC | 0 | 0 | 0 | 0 | 0 | 0
O=C(c1ccccc1)c1cc(Cl)ccc1N1C(=O)C=CC1=O | 12.5 | 0 | - | - | - | -
COc1ccccc1-c1nnc(NC(=O)C(C)C)s1 | 8.0 | 0 | 0 | 0 | 0 | 0
O=C(COC(=O)c1ccccc1C(=O)c1ccc(Cl)c([N+](=O)[O-])c1)NC1CCCCCC1 | 0 | 35.6 | 0 | 0 | 0 | 0
COc1ccc(-c2nc(CN3CCCC(C(=O)NC4CCCC4)C3)c(C)o2)cc1 (configuration not stated) | 0 | 44.0 | 0 | 0 | 0 | 0
CCC(=Cc1ccc(CC)cn1)CC | 0 | 0 | 0 | 0 | 0 | 0
